In a collection of fitness landscapes (doi:10.1126/science.1257360):
In all, about 140,000 sequences were measured (“enrichment ratio after two sorts for PhoP signalling”: median about 0, highest 2% from about 11 on). Shown is part of a subset that was picked to be rich in the highest values.

B1: PhoQ; a variant is named by its letters at X, in order, P23837 (parent)
chain: MKKLLRLFFPLSLRVRFLLATAAVVLVLSLAYGMVALIGYSVSFDKTTFRLLRGESNLFYTLAKWENNKLHVELPENIDKQSPTMTLIYDENGQLLWAQRDVPWLMKMIQPDWLKSNGFHEIEADVNDTSLLLSGDHSIQQQLQEVREDDDDAEMTHSVAVNVYPATSRMPKLTIVVVDTIPVELKSSYMVWSWFIYVLSANLLLVIPLLWVAAWWSLRPIEALAKEVRELEEHNRELLNPATTRELTSLVRNLNRLLKSERERYDKYRTTLTDLTHSLKTPLXXLQXXLRSLRSEKMSVSDAEPVMLEQISRISQQIGYYLHRASMRGGTLLSRELHPVAPLLDNLTSALNKVYQRKGVNISLDISPEISFVGEQNDFVEVMGNVLDNACKYCLEFVEISARQTDEHLYIVVEDDGPGIPLSKREVIFDRGQRVDTLRPGQGVGLAVAREITEQYEGKIVAGESMLGGARMEVIFGRQHSAPKDE

Variants of: B1
Experiment: enrichment ratio after two sorts for PhoP signalling (ratio (wild type AVST 3.29)); higher = more functional
Conditions: with PhoP (E. coli)

Row | Variant | enrichment ratio
1 | EAPV | ≤ 0.25
2 | PSRQ | ≤ 0.25
3 | MGCC | ≤ 0.25
4 | VYFN | ≤ 0.25
5 | VGPY | ≤ 0.25
6 | LCTR | ≤ 0.25
7 | SPWT | ≤ 0.25
8 | HPWT | ≤ 0.25
9 | TDWT | 25.1
10 | RLWT | ≤ 0.25
11 | SEWT | 13.2
12 | TEWT | 12.8
13 | SLWT | ≤ 0.25
14 | ADWT | ≤ 0.25
15 | LLWT | ≤ 0.25
16 | LRWT | ≤ 0.25
17 | KSWT | ≤ 0.25
18 | LEWT | 12.5
19 | MNIK | ≤ 0.25
20 | LKPQ | ≤ 0.25
21 | MYHS | ≤ 0.25
22 | LAEQ | ≤ 0.25
23 | KQHW | ≤ 0.25
24 | LWPI | ≤ 0.25
25 | IYVA | ≤ 0.25
26 | RPSC | ≤ 0.25

Row | Variant | enrichment ratio
27 | GEHV | ≤ 0.25
28 | YVEW | ≤ 0.25
29 | RVGM | ≤ 0.25
30 | TLSL | 15.8
31 | VLSL | 0.415
32 | TGSL | 16.8
33 | TISL | 19.4
34 | GLSK | ≤ 0.25
35 | WISL | ≤ 0.25
36 | NGSL | ≤ 0.25
37 | SLSL | 10.7
38 | GLSL | 11.5
39 | GDSL | ≤ 0.25
40 | GGSL | 3.4
41 | NISL | 0.771
42 | WCCL | ≤ 0.25
43 | HISH | ≤ 0.25
44 | VTMH | ≤ 0.25
45 | AIRA | ≤ 0.25
46 | TVSY | 10.4
47 | MVVG | ≤ 0.25
48 | YGHF | ≤ 0.25
49 | SPSL | ≤ 0.25
50 | TASL | 15.1
51 | KASL | ≤ 0.25
52 | TVSL | 14.4

Row | Variant | enrichment ratio
53 | NASL | ≤ 0.25
54 | SGSL | 11.8
55 | NVSL | ≤ 0.25
56 | YWEI | ≤ 0.25
57 | PCWT | ≤ 0.25
58 | HICM | ≤ 0.25
59 | DTPM | ≤ 0.25
60 | GECQ | 17
61 | NGCQ | ≤ 0.25
62 | TGCQ | 13.9
63 | FGCQ | 13.2
64 | STCQ | 15.3
65 | FGCS | ≤ 0.25
66 | SQCQ | 3.73
67 | GECI | 7.86
68 | SPCQ | ≤ 0.25
69 | FGCI | 7.38
70 | RGCQ | ≤ 0.25
71 | GECS | 7.23
72 | WIRR | ≤ 0.25
73 | DKPL | ≤ 0.25
74 | LNCS | ≤ 0.25
75 | HHGV | ≤ 0.25
76 | NSRQ | ≤ 0.25
77 | LTKK | ≤ 0.25
78 | ARTW | ≤ 0.25

Row | Variant | enrichment ratio
79 | SHKM | ≤ 0.25
80 | ACGT | 4.5
81 | HFGF | ≤ 0.25
82 | MLHA | ≤ 0.25
83 | YTCQ | 1.7
84 | ITCQ | ≤ 0.25
85 | GICQ | 10.3
86 | GECL | 5.03
87 | GECA | 1.47
88 | MTCQ | ≤ 0.25
89 | GNHP | ≤ 0.25
90 | DTCQ | ≤ 0.25
91 | GTCQ | 13.4
92 | TTCQ | 18.9
93 | GECV | 16.3
94 | GNCQ | 12.1
95 | MPVD | ≤ 0.25
96 | LRSS | ≤ 0.25
97 | QFGG | ≤ 0.25
98 | YYIN | ≤ 0.25
99 | IIQY | ≤ 0.25
100 | NRIW | ≤ 0.25
101 | HQPD | ≤ 0.25
102 | YMHI | ≤ 0.25
103 | FYKD | ≤ 0.25
104 | HRDN | ≤ 0.25

Row | Variant | enrichment ratio
105 | QQHS | ≤ 0.25
106 | YSME | 1.23
107 | MDWD | ≤ 0.25
108 | FRMF | ≤ 0.25
109 | GHCQ | ≤ 0.25
110 | GGCQ | 13.2
111 | NICQ | ≤ 0.25
112 | LNMQ | ≤ 0.25
113 | NCQG | ≤ 0.25
114 | NALQ | ≤ 0.25
115 | NALL | 5.99
116 | TALI | 18.1
117 | TALQ | 15.2
118 | KALL | ≤ 0.25
119 | YACN | ≤ 0.25
120 | KALQ | ≤ 0.25
121 | IALI | 9.02
122 | TADK | ≤ 0.25
123 | TALL | 12
124 | NWCN | ≤ 0.25
125 | TACN | 13
126 | PICT | ≤ 0.25
127 | DTQQ | ≤ 0.25
128 | VDFR | ≤ 0.25
129 | SNNF | 6.15
130 | GFIP | ≤ 0.25

Row | Variant | enrichment ratio
131 | GLMF | 1.04
132 | FESF | ≤ 0.25
133 | AAEK | ≤ 0.25
134 | QIFT | ≤ 0.25
135 | TALC | 20.9
136 | IALC | 1.46
137 | TALA | 13.8
138 | TALT | 9.61
139 | KALC | ≤ 0.25
140 | TALN | 18.9
141 | TAQN | ≤ 0.25
142 | TALS | 10.9
143 | EALN | ≤ 0.25
144 | MHGF | ≤ 0.25
145 | YMMK | ≤ 0.25
146 | QQSN | ≤ 0.25
147 | NNFF | ≤ 0.25
148 | VDVG | ≤ 0.25
149 | FFRS | ≤ 0.25
150 | FHDF | ≤ 0.25
151 | MQYS | 6.75
152 | QTFE | ≤ 0.25
153 | SEKM | ≤ 0.25
